Molecules are shown by their SMILES. Several values for one entry are separate records, joined by “and”; a condition that tells them apart may be missing. Equal entries are not always repeated. Activity calls are given as the source filed them. How the calls were made is not given here.

This assay concerns Aerobactin synthetase IucA (Klebsiella pneumoniae, hypervirulent). In words: IucA enzyme inhibition, biochemical, LOPAC library, absorbance readout (AID 1346212).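 Further: 100% = no compound wells and 0% = no enzyme wells.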 The following applies: IucA enzyme assay, absorbance (OD) readout; hits give low values;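 tested at 8 µM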.
As for `c1ccc2c(c1)CCC[C@H]2Nc1nc2ccccc2[nH]1`, the remaining activity was 109% (inactive).
`CC(C)NC[C@H](O)c1ccc(O)c(O)c1`: the remaining activity was 108% (inactive) and 104% (inactive).
As to `CN(C)CCCCSC(=N)N`, the remaining activity was 84.5% (inactive).
With `CC(C)C[C@H](NC(=O)[C@H]1O[C@@H]1C(=O)O)C(=O)NCCCCN=C(N)N`, the remaining activity is 115% (inactive).
In the case of `CC(C)C[C@H]1C(=O)N2CCC[C@H]2[C@]2(O)O[C@](NC(=O)[C@@H]3C=C4c5cccc6[nH]c(Br)c(c56)C[C@H]4N(C)C3)(C(C)C)C(=O)N12`, the remaining activity was 108% (inactive).
Under `Cc1cc(O)c2c(c1)C(=O)c1cc(O)cc(O)c1C2=O` stands 76.7% (inactive); under `CC[n+]1c(/C=C/C=C2/N(C)c3ccccc3C2(C)C)sc2ccccc21`, 93.2% (inactive); under `NCCC1CCCC(CCN)N1` (stereo not given), 115% (inactive).
The value for `CC[N+](CC)(CC)CC(=O)Nc1c(C)cccc1C` was 113% (inactive); that for `O=C(c1ccc(Cl)cc1)N1CCN(c2ccc([N+](=O)[O-])c3ncccc23)CC1` was 120% (inactive); that for `CCN1/C(=C/C(C)=O)Sc2ccc(OC)cc21` was 123% (inactive).
The value for `N[C@@H](CCC(=O)N[C@@H](CSN=O)C(=O)NCC(=O)O)C(=O)O` was 119% (inactive).
Regarding `O=c1[nH]c2cc(C(F)(F)F)ccc2n1-c1cc(C(F)(F)F)ccc1O`, the remaining activity is 112% (inactive).
`C[C@]12CC[C@@H]3c4ccc(O)cc4CC[C@H]3[C@@H]1CCC2=O`: the remaining activity is 103% (inactive).
For `COc1ccc2c(c1)c(CC(=O)O)c(C)n2Cc1ccc(Cl)cc1`, the remaining activity was 99.3% (inactive).
Turning to `C[C@]12CCC(=O)C=C1CC[C@@H]1[C@@H]2[C@@H](O)C[C@@]2(C)[C@H]1CC[C@]2(O)C(=O)COC(=O)CCC(=O)O`, the remaining activity was 92.9% (inactive).
As to `CC(O)C(O)[C@H]1CNc2nc(N)[nH]c(=O)c2N1` (stereo not given in full), the remaining activity was 102% (inactive).
Regarding `CC(=O)[C@@]1(O)CC[C@H]2[C@@H]3CCC4=CC(=O)CC[C@]4(C)[C@H]3CC[C@@]21C`, the remaining activity was 106% (inactive).
As for `C[C@H](NC(=O)/C(C#N)=C/c1ccc(O)c(O)c1)c1ccccc1`, the remaining activity was 95.7% (inactive).
Regarding `N#C/C(=C\c1ccc(O)c(O)c1)C(=O)NCCCc1ccccc1`, the remaining activity was 103% (inactive).
Under `COc1cc2c(CCNC(C)=O)c[nH]c2cc1Cl` stands 115% (inactive); under `C=C[C@H]1CN2CC[C@H]1C[C@H]2[C@H](O)c1ccnc2ccc(OC)cc12`, 110% (inactive).
Consider `COc1ccccc1CNCCCCCCNCCCCCCCCNCCCCCCNCc1ccccc1OC`, for which the remaining activity is 91.3% (inactive).
Under `CCOC(=O)C1=C(C)NC(C)=C(C(=O)OC)C1c1cccc([N+](=O)[O-])c1` (stereo not given) stands 112% (inactive); under `CC(=O)[C@H]1CCC2C3CC=C4C[C@@H](OS(=O)(=O)O)CC[C@]4(C)C3CC[C@@]21C` (stereo not given in full), 107% (inactive); under `CCCCN1CCC(n2c(=O)[nH]c3ccccc32)CC1`, 110% (inactive).
Consider `CC(N)=O`, for which the remaining activity was 124% (inactive).
Under `NC(=S)c1ccc[n+]([C@@H]2O[C@@H](COP(=O)([O-])OP(=O)(O)OC[C@H]3O[C@@H](n4cnc5c(N)ncnc54)C(OP(=O)(O)O)[C@H]3O)C(O)C2O)c1` (stereo not given in full) stands 97.1% (inactive); under `N=C(N)SCCc1ccc(CCSC(=N)N)cc1`, 102% (inactive); under `COc1ccc(CC(C)NCC(O)c2ccc(O)c(NC=O)c2)cc1` (stereo not given), 102% (inactive).
On to `NC[C@@H]1O[C@H](C23CC4CC(CC(C4)C2)C3)Cc2c1ccc(O)c2O`, for which the remaining activity is 111% (inactive).
For `CCCCS(=N)(=O)CC[C@H](N)C(=O)O` (stereo not given in full), the remaining activity is 92.2% (inactive).
With `O=S(=O)(c1cccc2c(Cl)cccc12)N1CCCNCC1`, the remaining activity is 110% (inactive).
For the molecule `Cc1cc(C)c(/C=C2\C(=O)Nc3ccccc32)[nH]1`, the remaining activity is 118% (inactive).
Under `COc1cc(=O)n(C)c2c(OCC(O)C(C)(C)O)cccc12` (stereo not given) stands 108% (inactive).
With `OC(CN1CCN(c2cccc(Cl)c2)CC1)C(c1ccccc1)c1ccccc1` (stereo not given), the remaining activity is 114% (inactive).
`O=c1c(O)c(-c2cc(O)c(O)c(O)c2)oc2cc(O)cc(O)c12`: the remaining activity was 115% (inactive).
In the case of `CC(C)N(CCC(=O)c1ccc2ccccc2c1)Cc1ccccc1`, the remaining activity is 112% (inactive).
Take `Cn1ccc2cc(NC(=O)Nc3cccnc3)ccc21`: the remaining activity was 117% (inactive).
Consider `N[C@@H](Cc1ccc(F)cc1)C(=O)O`, for which the remaining activity is 95% (inactive).

For orientation: remaining activity means the signal under treatment as a percentage of the control signal.

Values taken from PubChem BioAssay.
